Data from PubChem BioAssay (EPA / NIEHS).
Activity calls are given as the source filed them. The calls were made as follows: active = hit-call score of the fitted dose curve at least 0.9, where 1 is the maximum; inactive = score below 0.9.

Tests used:
[1] = target: Bile acid receptor (Homo sapiens) (UniProt Q96RI1); experiment: ATG_IR1_CIS: Attagene CIS-FACTORIAL HepG2 Assay for human Nuclear Receptor Subfamily 1 Group H Member 4 (NR1H4), IR1 submotif (AID 2282946); conditions: IR1 reporter transcription, actives raise or lower the signal
Method in brief: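 Cells (human HepG2) carry transiently transfected cis-promoter reporter transcription units. Compounds are incubated 24 h, total RNA is reverse-transcribed and amplified, and labelled fragments are resolved by capillary electrophoresis. Curves use DMSO as baseline.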

[2] = ATG_GRE_CIS: Attagene CIS-FACTORIAL HepG2 Assay for human Glucocorticoid Response Elements (GRE) (AID 2282947); conditions: HepG2 GRE cis-reporter, Attagene multiplex mRNA; actives raise or lower the signal
Method in brief: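 Transient MRTU transfection of human HepG2 liver cells; cis-regulated reporters report endogenous factors. 24 h dosing → RNA isolation → RT-PCR → 6-FAM primer extension → HpaI cut → CE fragment analysis. Bidirectional fit, DMSO negative control.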

[3] = ATG_ISRE_CIS: Attagene CIS-FACTORIAL HepG2 Assay for human Interferon Regulatory Factor 1 (IRF1) binding to an Interferon-Stimulated Response Element (ISRE) (AID 2282948); conditions: HepG2 ISRE cis-reporter (Attagene), mRNA transcription readout; actives raise or lower the signal
Method in brief: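 Cell-based cis-reporter assay; HepG2; 24 h exposure; reporter mRNA by RT-PCR plus capillary electrophoresis fluorescence; activity in either direction scored relative to DMSO.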

[4] = ATG_M_32_CIS: Attagene CIS-FACTORIAL HepG2 Assay for M32 Transcription Factor (Internal Marker) (AID 2282949); conditions: HepG2 Attagene cis-factorial M32 reporter, mRNA; actives raise or lower the signal;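 also: background control marker of the multiplexed CIS panel rather than a real target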
Method in brief: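 Fluorescent capillary electrophoresis peaks of HpaI-digested, FAM-labelled RT-PCR reporter products give the signal. Source: transiently transfected human liver HepG2 cells, 24 h after chemical dosing; bidirectional fitting against DMSO.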

[5] = ATG_M_06_CIS: Attagene CIS-FACTORIAL HepG2 Assay for M06 Transcription Factor (Internal Marker) (AID 2282950); conditions: HepG2 Attagene CIS-FACTORIAL M06 internal marker reporter; actives raise or lower the signal
Method in brief: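 Internal background marker within multiplexed cis-reporter HepG2 system. Cells transiently transfected, dosed 24 h; reporter mRNA measured by RT-PCR, HpaI digestion and capillary electrophoresis. Bidirectional fit relative to DMSO.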

[6] = target: Hepatocyte nuclear factor 6 (Homo sapiens) (UniProt Q9UBC0); experiment: ATG_HNF6_CIS: Attagene CIS-FACTORIAL HepG2 Assay for human Hepatocyte Nuclear Factor 6 (HNF6) (AID 2282952); conditions: HepG2 Attagene cis-factorial HNF6 reporter transcription; actives raise or lower the signal
Method in brief: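 Cells are HepG2 carrying transiently transfected cis-promoter reporter units. Treatment lasts 24 h, after which reporter transcripts are reverse-transcribed, amplified, FAM-labelled and sized by capillary electrophoresis. DMSO serves as baseline.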

[7] = target: Heat shock factor protein 1 (Homo sapiens) (UniProt Q00613); experiment: ATG_HSE_CIS: Attagene CIS-FACTORIAL HepG2 Assay for human Heat Shock Transcription Factor 1 (HSE) (AID 2282953); conditions: HepG2 HSE cis-reporter, Attagene RNA transcription; actives raise or lower the signal
Method in brief: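 HepG2 cells transfected with cis-promoter reporter units sensing endogenous transcription factor activity; reporter mRNA quantified 24 h post-dose by RT-PCR and capillary electrophoresis of 6-FAM-labelled products. Bidirectional fitting against DMSO.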

[8] = ATG_MRE_CIS: Attagene CIS-FACTORIAL HepG2 Assay for human Metal Responsive Element (MRE) (AID 2282954); conditions: HepG2 MRE cis-reporter transcription, Attagene multiplex; actives raise or lower the signal
Method in brief: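 Transient MRTU transfection of HepG2 (FuGene 6); 24 h dosing; total RNA → oligo(dT) RT, PCR, 6-FAM primer extension, HpaI cut, CE. Bidirectional fit vs DMSO.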

[9] = target: Hypoxia-inducible factor 1-alpha (Homo sapiens) (UniProt Q16665); experiment: ATG_HIF1a_CIS: Attagene CIS-FACTORIAL HepG2 Assay for human Hypoxia Inducible Factor 1 (HIF1A) (AID 2282951); conditions: HepG2 Attagene cis-factorial HIF1a reporter transcription; actives raise or lower the signal
Method in brief: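 Endogenous-TF cis reporter readout, human HepG2 cells, 24 h incubation; mRNA detected via RT-PCR and capillary electrophoresis fluorescence; DMSO-normalised bidirectional fitting.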

[10] = ATG_PBREM_CIS: Attagene CIS-FACTORIAL HepG2 Assay for human Phenobarbital-responsive Enhancer Module (PBREM) (AID 2282955); conditions: HepG2 PBREM cis-reporter, Attagene multiplexed transcription; actives raise or lower the signal
Method in brief: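 Readout: reporter mRNA, fluorescent RT-PCR fragments separated by capillary electrophoresis. System: HepG2 transiently transfected with cis-regulated reporter units. Exposure: 24 h. Analysis: bidirectional, DMSO baseline.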

Measured: AC50

Chain of Hypoxia-inducible factor 1-alpha (Homo sapiens) (Q16665 whole entry, looked up): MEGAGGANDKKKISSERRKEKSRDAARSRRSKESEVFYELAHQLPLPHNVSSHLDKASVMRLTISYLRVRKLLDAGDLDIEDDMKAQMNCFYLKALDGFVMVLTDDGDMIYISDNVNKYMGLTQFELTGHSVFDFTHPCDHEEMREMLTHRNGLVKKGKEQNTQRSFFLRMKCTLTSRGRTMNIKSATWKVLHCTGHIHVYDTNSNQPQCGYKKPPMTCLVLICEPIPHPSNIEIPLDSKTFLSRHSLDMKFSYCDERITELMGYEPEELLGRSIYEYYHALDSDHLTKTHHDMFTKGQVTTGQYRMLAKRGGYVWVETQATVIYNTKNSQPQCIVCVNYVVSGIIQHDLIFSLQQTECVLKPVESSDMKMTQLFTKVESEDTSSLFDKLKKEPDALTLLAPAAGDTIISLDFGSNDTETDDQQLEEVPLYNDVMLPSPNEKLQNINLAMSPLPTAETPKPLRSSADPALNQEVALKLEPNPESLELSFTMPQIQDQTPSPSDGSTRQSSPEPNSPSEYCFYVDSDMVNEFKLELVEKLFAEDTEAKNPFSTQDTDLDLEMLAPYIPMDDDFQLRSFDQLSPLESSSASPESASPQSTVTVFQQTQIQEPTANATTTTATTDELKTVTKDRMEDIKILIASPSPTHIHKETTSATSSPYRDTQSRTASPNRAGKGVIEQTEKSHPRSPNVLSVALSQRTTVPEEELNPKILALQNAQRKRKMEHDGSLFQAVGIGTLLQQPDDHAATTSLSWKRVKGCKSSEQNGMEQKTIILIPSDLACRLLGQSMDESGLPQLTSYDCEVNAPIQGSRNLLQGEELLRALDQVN
Chain of Heat shock factor protein 1 (Homo sapiens) (Q00613 whole entry, looked up): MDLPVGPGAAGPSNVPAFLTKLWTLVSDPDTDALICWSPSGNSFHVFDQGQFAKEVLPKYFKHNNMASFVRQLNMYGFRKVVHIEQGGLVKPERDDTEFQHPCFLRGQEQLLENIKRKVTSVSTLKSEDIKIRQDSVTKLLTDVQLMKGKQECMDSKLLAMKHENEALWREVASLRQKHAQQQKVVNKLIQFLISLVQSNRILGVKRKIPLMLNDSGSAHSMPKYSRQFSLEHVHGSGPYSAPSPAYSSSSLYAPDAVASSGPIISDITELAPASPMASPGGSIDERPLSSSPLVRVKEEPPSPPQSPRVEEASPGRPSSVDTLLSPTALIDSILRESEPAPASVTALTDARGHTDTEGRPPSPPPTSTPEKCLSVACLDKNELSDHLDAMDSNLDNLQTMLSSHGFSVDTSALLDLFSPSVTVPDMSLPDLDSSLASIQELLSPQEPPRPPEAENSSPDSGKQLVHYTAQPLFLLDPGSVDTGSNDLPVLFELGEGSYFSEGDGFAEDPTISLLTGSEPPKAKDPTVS
Chain of Hepatocyte nuclear factor 6 (Homo sapiens) (Q9UBC0 whole entry, looked up): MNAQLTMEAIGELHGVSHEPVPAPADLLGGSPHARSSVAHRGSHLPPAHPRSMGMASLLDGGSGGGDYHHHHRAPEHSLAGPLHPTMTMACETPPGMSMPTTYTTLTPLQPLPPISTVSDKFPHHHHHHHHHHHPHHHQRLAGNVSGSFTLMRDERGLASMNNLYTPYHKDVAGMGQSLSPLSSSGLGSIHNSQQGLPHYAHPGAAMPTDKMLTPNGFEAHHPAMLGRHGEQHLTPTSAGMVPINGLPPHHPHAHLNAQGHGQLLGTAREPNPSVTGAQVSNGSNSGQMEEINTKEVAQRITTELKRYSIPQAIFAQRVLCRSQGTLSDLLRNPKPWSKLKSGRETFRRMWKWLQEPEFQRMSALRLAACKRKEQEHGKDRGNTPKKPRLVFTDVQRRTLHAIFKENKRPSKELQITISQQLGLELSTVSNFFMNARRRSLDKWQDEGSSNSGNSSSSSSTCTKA
Chain of Bile acid receptor (Homo sapiens) (Q96RI1 whole entry, looked up, the tested form may be a part): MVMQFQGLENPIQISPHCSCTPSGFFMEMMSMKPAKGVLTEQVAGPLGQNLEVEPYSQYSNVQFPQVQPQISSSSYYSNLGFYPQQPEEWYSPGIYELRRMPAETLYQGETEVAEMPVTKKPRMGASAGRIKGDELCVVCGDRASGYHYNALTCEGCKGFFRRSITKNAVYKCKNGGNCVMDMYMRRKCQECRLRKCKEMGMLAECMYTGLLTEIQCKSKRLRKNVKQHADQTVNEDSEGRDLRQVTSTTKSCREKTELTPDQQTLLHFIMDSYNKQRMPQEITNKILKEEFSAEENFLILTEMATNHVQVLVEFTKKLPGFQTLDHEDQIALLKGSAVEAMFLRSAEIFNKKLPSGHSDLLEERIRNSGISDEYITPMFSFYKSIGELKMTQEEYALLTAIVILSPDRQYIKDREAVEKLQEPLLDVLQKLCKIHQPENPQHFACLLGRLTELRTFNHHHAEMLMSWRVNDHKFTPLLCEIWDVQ

CCCC(C)C(O)CC (stereo not drawn)
not listed: [9] | [10]
inactive: all other assays above

CCCCCCOCCOCCO
not listed: [8] | [9] | [10]
inactive: all other assays above

CSCCC=O
not listed: [7]
inactive: all other assays above

CC(=O)CC(=O)Nc1ccc(C)cc1C
not listed: [7] | [8]
inactive: all other assays above

Nc1ccc2cc(S(=O)(=O)O)cc(O)c2c1N=Nc1ccccc1C(F)(F)F
inactive: all assays above

CC1(C)C(=O)N(Cl)C(=O)N1Br
inactive: all assays above

CCCCCCCCCCCC(=O)OC[C@@H](O)[C@H]1OC[C@H](O)[C@H]1O
not listed: [8]
inactive: all other assays above

CC(C)C[C@H](NC(=O)OCC1c2ccccc2-c2ccccc21)C(=O)O
inactive: all assays above

COC(=O)c1ccc([N+](=O)[O-])cc1
inactive: all assays above

CCCC[O][Al]([O]CCCC)[O]CCCC
inactive: all assays above

CCCOCCO
inactive: all assays above

O=C(O)CNc1ccccc1
active: [4] 165 µM
inactive: all other assays above

C=C(CC(=O)O)C(=O)O
not listed: [9] | [10]
inactive: all other assays above

CCCCCCC(O)CCCCCCCCCCC(=O)O (stereo not drawn)
not listed: [8]
inactive: all other assays above

Cc1ccc(S(=O)(=O)Oc2ccc(N=Nc3ccc(-c4ccc(N=Nc5c(O)ccc6cc(S(=O)(=O)O)cc(S(=O)(=O)O)c56)c(C)c4)cc3C)cc2)cc1
inactive: all assays above

Nc1ccc(N)c2c1C(=O)c1ccccc1C2=O
inactive: all assays above

CCCCCCCCCCCCS(=O)(=O)Cl
inactive: all assays above

Cc1cc(CCC(=O)OCCOCCOCCOC(=O)CCc2cc(C)c(O)c(C(C)(C)C)c2)cc(C(C)(C)C)c1O
active: [8] 26.6 µM | [10] 17.7 µM
inactive: all other assays above

CCCCCCCCCCCCN1CCCCCC1=O
active: [7] 15.8 µM | [10] 9.68 µM
inactive: all other assays above

COc1ccc(OC)c(N=Nc2c(O)ccc3ccccc23)c1
inactive: all assays above

CC1(C)O[C@@H]2C[C@H]3[C@@H]4CCC5=CC(=O)C=C[C@]5(C)[C@@]4(F)[C@@H](O)C[C@]3(C)[C@]2(C(=O)CO)O1
active: [2] 0.419 µM
not listed: [7] | [10]
inactive: all other assays above

CCCCOCC
not listed: [8]
inactive: all other assays above

CCCCCCCC(=O)OCCCCCC
inactive: all assays above

C=Cc1ccncc1
active: [3] 55.9 µM | [6] 33.9 µM | [7] 75.8 µM | [8] 28.2 µM
inactive: all other assays above

CCN(CC)C(=O)N(CC)CC
inactive: all assays above

O=P(O)(O)O
not listed: [9] | [10]
inactive: all other assays above

CCCN(CCC)S(=O)(=O)c1ccc(C(=O)O)cc1
not listed: [9] | [10]
inactive: all other assays above

O=C1OC2(c3ccccc31)c1ccc(O)c(Br)c1Oc1c2ccc(O)c1Br
active: [10] 35.3 µM
not listed: [5]
inactive: all other assays above

CC(=O)c1c(C)c([N+](=O)[O-])c(C(C)(C)C)c([N+](=O)[O-])c1C
not listed: [5] | [8]
inactive: all other assays above

O=C(O)c1ccc(O)cc1
not listed: [9]
inactive: all other assays above

CCCCC(CC)C(=O)OC(C)C (stereo not drawn)
not listed: [4] | [10]
inactive: all other assays above

COc1ccc(CCN2CCC(Nc3nc4ccccc4n3Cc3ccc(F)cc3)CC2)cc1
not listed: [8] | [9]
inactive: all other assays above

CCCCCCCCCC(C)C=O (stereo not drawn)
not listed: [5]
inactive: all other assays above

CCCC[P+](CCCC)(CCCC)CCCC
not listed: [9]
inactive: all other assays above

COC(C)(C)CCCC(C)CC=O (stereo not drawn)
not listed: [5]
inactive: all other assays above

COC(C)(C)CC(C)=O
not listed: [4]
inactive: all other assays above

CCC1(c2ccccc2)C(=O)NCNC1=O
not listed: [9]
inactive: all other assays above

NC1CCCCC1N (stereo not drawn)
not listed: [4]
inactive: all other assays above

C[C@H]1O[C@@H](O[C@H]2[C@@H](O)C[C@H](O[C@H]3[C@@H](O)C[C@H](O[C@H]4CC[C@@]5(C)[C@H](CC[C@@H]6[C@@H]5C[C@@H](O)[C@]5(C)[C@@H](C7=CC(=O)OC7)CC[C@]65O)C4)O[C@@H]3C)O[C@@H]2C)C[C@H](O)[C@@H]1O
inactive: [4] | [5] | [6]
active: [1] 0.253 µM | [2] 3.3 µM | [3] 0.179 µM | [7] 0.194 µM | [8] 0.182 µM

Cc1cc(=O)oc2cc(N(C)C)ccc12
active: [10] 100 µM
not listed: [4]
inactive: all other assays above

CCCCCCCCc1ccc(S(=O)(=O)O)cc1
active: [1] 175 µM | [4] 99.5 µM | [6] 167 µM | [10] 99.5 µM
not listed: [5]
inactive: all other assays above

C=C1C[C@]23C[C@@]1(O)CC[C@H]2[C@@]12C=C[C@H](O)[C@@](C)(C(=O)O1)[C@H]2[C@@H]3C(=O)O
not listed: [5] | [7]
inactive: all other assays above

NCC1CCCC(CN)C1 (stereo not drawn)
not listed: [5]
inactive: all other assays above

IC(I)I
not listed: [4] | [9] | [10]
inactive: all other assays above

Cc1c(OCC(F)(F)F)ccnc1CS(=O)c1nc2ccccc2[nH]1 (stereo not drawn)
active: [8] 73.1 µM
not listed: [7] | [9]
inactive: all other assays above

C=COCCOCCOC=C
not listed: [4]
inactive: all other assays above

CCNCCO
not listed: [4] | [10]
inactive: all other assays above

CCCCCCC(C)Nc1ccc(Nc2ccccc2)cc1 (stereo not drawn)
active: [7] 60.8 µM | [8] 48.9 µM
not listed: [5] | [10]
inactive: all other assays above

O=c1c(O)c(-c2ccc(O)cc2)oc2cc(O)cc(O)c12
not listed: [5] | [9]
inactive: all other assays above

Cc1ccc(C)o1
not listed: [9]
inactive: all other assays above

Cc1ncc[nH]1
not listed: [4] | [10]
inactive: all other assays above

CCCCCc1ccco1
active: [1] 105 µM | [7] 115 µM
not listed: [5]
inactive: all other assays above

CC(C)(C)C1=CC(=O)C(C(C)(C)C)=CC1=O
inactive: [1] | [5] | [10]
active: [2] 50 µM | [3] 71.2 µM | [9] 33.3 µM | [6] 78.1 µM | [7] 97.3 µM | [8] 50 µM
